mIDH1 inhibitor = inhibitors of human mutant IDH1 R132H. O75874. IDH1-R132H enzyme, NADPH consumption, diaphorase/resazurin fluorescence. Potency, µM (top dose mostly 76.6 µM), hits mostly inhibitors. hit rate 0.093% among 390,000. AID 602179; further: nearly all actives have a fitted effect of over 65% in size
Target sequence (O75874 whole entry R132H, stated change not applied): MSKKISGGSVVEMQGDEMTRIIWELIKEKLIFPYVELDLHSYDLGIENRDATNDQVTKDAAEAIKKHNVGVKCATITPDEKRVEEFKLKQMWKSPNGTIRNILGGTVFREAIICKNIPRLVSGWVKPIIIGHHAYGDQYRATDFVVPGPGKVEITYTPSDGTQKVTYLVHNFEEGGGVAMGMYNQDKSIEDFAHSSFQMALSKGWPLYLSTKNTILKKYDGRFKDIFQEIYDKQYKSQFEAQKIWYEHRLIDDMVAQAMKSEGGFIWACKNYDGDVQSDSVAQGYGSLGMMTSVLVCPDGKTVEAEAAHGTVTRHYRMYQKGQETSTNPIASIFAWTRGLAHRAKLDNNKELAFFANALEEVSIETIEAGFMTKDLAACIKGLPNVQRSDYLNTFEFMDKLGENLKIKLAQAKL
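IDH1-R132H (0.5 ug/mL) preincubated 30 min with compound, then NADPH (0.016 mM) and alpha-KG (2 mM) added; 80 min at RT, pH 7.5. Remaining NADPH coupled via diaphorase/resazurin to fluorescence (540/590 nm); concentration-response curves normalized to no-enzyme control.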
A549 viability = counter-screen for Nrf2 inhibitors: cytotoxicity in A549 cells; A549 ARE-Fluc cells, CellTiter-Fluor viability, 18-24 h; Potency, µM (titrated, usually from 46 µM), hits mostly inhibitors; hit rate 0.16% among 390,000
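A549 ARE_Fluc cells in 5% FBS OPTI-MEM were exposed to compounds in concentration-response for 18-24 h at 37 deg C. Viability was read by CellTiter-Fluor fluorescence (Ex 405/Em 525) after 30 min, before the luciferase read.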
Giardia kill = Giardia lamblia killing | Giardia lamblia trophozoite viability | activity change, % at 7.66 µM, hits read low | hit rate 0.15% among 340,000; in the data active means activity change below about -80%; inconclusive means between about -30% and that limit;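 further: parasites exposed to compound for two days anaerobically before the ATP read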
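Giardia lamblia trophozoites (100 cells/well) were incubated with compounds for 48 h at 37 deg C under anaerobic conditions. Viability was read as ATP content by one-step luminescence after 15-30 min at room temperature.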
Nrf2 activator = activates Nrf2 signaling | AREc32 ARE-luciferase reporter (MCF7-derived line), luminescence, 24 h | Potency, µM (series often up to 46.1 µM), hits mostly activators | hit rate 0.31% among 410,000; further: nearly all actives have a fitted effect of over 65% in size
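AREc32 cells carrying an ARE-driven firefly luciferase reporter were seeded at 1000 cells/well in OPTI-MEM with 5% FBS, then exposed to compound for 24 hr at 37 deg C. Luminescence was read with Steady-Glo after 30 min at RT.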
Anesthetic bind = binds horse apoferritin like a general anesthetic; AID 485281; P02791; Potency, µM (top dose mostly 77.5 µM), usual class: inhibitors; apoferritin/1-aminoanthracene competitive binding, fluorescence; hit rate 0.074% among 350,000; further: nearly all actives have a fitted effect of over 20% in size
Target sequence (P02791 2-175 limits assumed): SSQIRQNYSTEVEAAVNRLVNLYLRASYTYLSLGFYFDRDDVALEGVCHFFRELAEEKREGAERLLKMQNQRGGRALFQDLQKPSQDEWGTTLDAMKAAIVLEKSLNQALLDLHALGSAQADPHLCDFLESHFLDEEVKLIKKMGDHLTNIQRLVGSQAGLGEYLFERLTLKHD
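Horse-spleen apoferritin (10 uM) in 50% saturated 1-aminoanthracene in PBS was incubated 10 min at room temperature with compound. Fluorescence (ex 380, em 535 nm) was normalized to free and bound 1-AMA, with concentration-response fitted by a four-parameter Hill equation.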
Nrf2 block = inhibitors of Nrf2 signaling | AID 504444 | A549 ARE-Fluc reporter, luciferase luminescence, 18-24 h | hit rate 2.1% among 360,000 | Potency, µM (titrated, usually from 46 µM), hits mostly inhibitors; further: nearly all actives have a fitted effect of over 60% in size
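Concentration-response testing used A549 ARE_Fluc cells at 5000 cells/well. Following an 18-24 h compound incubation, viability was read by fluorescence (Ex 405/Em 525) and luciferase output by luminescence.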
Numbers stand for hits; n = inactive; u = inconclusive; x = no result shown. Rows were chosen to be rich in hits. Some 2.3% of all compounds tested hit in one or more screens of this group. Unless noted, the call rests on the fitted dose curve; in most records, active means well fitted curve in the direction sought with a large enough effect; inconclusive means small, poorly fitted or top-dose-only effect, or another doubt; inactive means no such curve, though single readings can be large; an effect the other way counts as inactive or inconclusive.

SMILES	mIDH1 inhibitor	A549 viability	Giardia kill	Nrf2 activator	Anesthetic bind	Nrf2 block
C=C1C(=O)O[C@@]23[C@H]1CC[C@@H](C)[C@@H]2CC[C@@]1(C)O[C@@H]31	n	u	u	n	x	14.6µM
O=C1CCSC2(C(=O)N(Cc3ccc(F)cc3)c3ccccc32)N1c1ccccc1 (configuration not stated)	u	n	x	n	u	n
Cc1ccc(N(C)C(=O)c2ccc3c(Cl)c4c(nc3c2)CCC4)cc1C	n	u	n	n	u	n
O=C(c1ccccc1[N+](=O)[O-])N(CCc1ccccc1)Cc1ccccc1	n	n	n	n	n	u
C[n+]1ccccc1/C=C1\Sc2ccccc2N1CCO	n	n	n	n	n	16µM
CN(C)C(=O)c1cccc(-c2cnc3cccnn23)c1	x	x	x	n	x	x
COc1ccc(-c2nnc(SCC(=O)NCCc3ccc(OC)c(OC)c3)nc2-c2ccc(OC)cc2)cc1	n	n	x	n	u	n
Cn1c(=O)c2c(nc(Sc3ncccn3)n2Cc2ccc(Cl)cc2)n(C)c1=O	n	n	n	n	n	15µM
O=C(N/N=C(\Cc1ncc[nH]1)c1ccccc1)c1ccccc1	x	x	x	x	n	x
CCC(C)NC(=O)c1nc2c(nnn2Cc2ccccc2Cl)c(=O)[nH]1 (configuration not stated)	n	n	n	n	n	n
Cc1ccc(CNc2ncnc3cc(Cl)ccc23)cc1	n	n	n	n	n	21µM
COCC(C)n1c(SCc2cc(C(=O)OC)c(C)o2)nc2ccccc2c1=O (configuration not stated)	n	n	n	n	n	u
O=C(Nc1ccc2nc(SCC(=O)N3CCOCC3)sc2c1)c1cccc(Cl)c1	n	u	x	n	n	23µM
O=C(Nc1ccc(S(=O)(=O)NCCc2ccccc2)cc1)c1ccncc1	n	n	n	n	n	21µM
COc1cccc(NC(=O)Cn2cc(C(=O)C3CCCCC3)c3ccccc32)c1	n	u	x	n	n	u
CCOC(=O)c1cc([N+](=O)[O-])sc1NC(=O)CC	n	n	-86	n	n	n
COc1cc(N=Nc2ccc3ccccc3c2)ccc1O	n	n	n	n	u	n
CCCN(C(=O)c1cc2c(=O)[nH]c3ccc(C)cc3c2s1)c1ccc(CC)cc1	n	n	x	n	n	n
COc1ccc2c(Sc3ccccc3)c(C(=O)NCc3cc(Br)ccc3OC)[nH]c2c1	n	n	x	n	n	u
O=C(O)CCNc1cc(N2CCN(C(=O)c3ccco3)CC2)c2noc3c2c1C(=O)c1ccccc1-3	n	18µM	n	n	n	u
COc1ccc(CCNc2nc(C)nc3c2oc2ccccc23)cc1OC	n	u	n	n	n	18.4µM
Fc1cccc(Cl)c1/C=N/Nc1ccccn1	n	n	n	u	n	u
N#Cc1c(N)nc(SCc2ccccc2)c(C#N)c1-c1ccco1	n	u	n	n	n	12µM
COc1ccc(CCNc2oc(Cc3cccc4ccccc34)nc2C#N)cc1OC	n	n	n	n	n	20.6µM
N#Cc1ccc(NC(=O)COC(=O)C2Cc3ccccc3CN2C(=O)c2ccccc2)cc1 (configuration not stated)	n	u	n	n	n	7.3µM
SMILES	mIDH1 inhibitor	A549 viability	Giardia kill	Nrf2 activator	Anesthetic bind	Nrf2 block
Cn1nc(C(F)(F)F)c(/C=N/OC(=O)c2ccccc2Cl)c1SCc1ccc(Cl)cc1	n	u	n	n	n	21µM
CCOC(=O)N1CCN(C(=O)C[C@@H]2C[C@@]3(C(=O)OCC)CCCC=C3N(Cc3ccco3)C2=O)CC1	x	x	x	n	x	x
Cc1c(C(=O)OCc2nc3scc(-c4ccccc4)c3c(=O)[nH]2)cccc1[N+](=O)[O-]	n	n	n	n	n	20.6µM
COc1ccc(O)c(/C=N/NC(=O)c2ccc(CSc3nc(C)cc(C)n3)cc2)c1	n	n	n	n	n	9.2µM
O=c1[nH]nc(SCCS(=O)(=O)c2ccc(F)cc2)n1-c1ccc2c(c1)OCCO2	n	n	n	13µM	n	n
Cc1nc(N2CCOCC2)c2nc(-c3ccccc3)n(CC3CCN(C)CC3)c2n1	x	x	x	x	n	x
Fc1ccc(-c2cc(-c3nc(-c4ccccc4)no3)[nH]n2)cc1	n	n	x	n	n	u
COc1ccc(Cl)cc1NC(=O)c1cc(C)no1	n	n	n	8.9µM	n	n
Cc1c(C(=O)N2CCCC2)oc2c1-c1nn(CC(=O)NCc3ccccc3Br)cc1CC2	n	n	x	n	n	u
COc1ccc(S(=O)(=O)N2CCCC(C(=O)Nc3cccnc3)C2)cc1Cl (configuration not stated)	n	n	n	n	n	16µM
O=c1[nH]nc(Sc2ncnc3sccc23)n1CCc1ccccc1	n	n	n	u	n	14.6µM
CN(Cc1cccs1)c1ncnc2ccc(-c3ccc4cnn(C)c4c3)cc12	x	u	x	x	x	n
Cc1cccc(Nc2nc(N)nc(CCl)n2)c1	n	n	n	14.1µM	n	n
CCC1OC(C)Cc2[nH][nH]c(=O)c21 (configuration not stated)	x	x	x	n	x	x
CCCCNC(=S)NCCCN(Cc1ccc(Cl)c(Cl)c1)c1ccc(Br)cn1	x	n	x	x	x	u
CCNC(=O)Nc1cc(S(=O)(=O)Nc2ccc(OC)cc2)ccc1N1CCOCC1	n	n	n	n	x	4.1µM
O=C(Nc1nc2ccccc2n1CCN1CCOCC1)c1ccc(COc2ccccc2Br)o1	n	n	n	n	n	13µM
Cc1ccc(CCNC(=O)CCCn2c(=O)c3ccccc3n(Cc3ccccc3C)c2=O)cc1	n	n	x	n	n	n
c1ccc2sc(N3CCCCC3)nc2c1	n	n	n	n	x	u
O=S(=O)(c1ccc(Br)cc1)c1cnc2ccccc2n1	n	n	n	n	n	n
Cc1cccc(CNc2ncnc3ccc(-c4ccc5c(c4)OCCO5)cc23)c1	x	u	n	n	x	15µM
Cc1[nH]nc2c1-c1nc3ccccc3nc1C(C)(C)C2	n	14.6µM	n	n	n	14.6µM

Assay outcomes: PubChem, National Center for Advancing Translational Sciences (NCATS)
